In PubChem BioAssay (NCI):
The panel holds about 83,000 compounds, 20% with a hit somewhere; the sample as a whole holds those more often.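 Single-dose data. Exposure time 48 hours. Values below 10 considered active.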 Unmarked numbers belong to inactive results. Active and inactive are the calls of the source.

The compounds below were run on HL-60(TB) leukemia (assay: NCI-60 one-dose screen, 48 h (100 = growth as untreated, 0 = no growth, -100 = all killed)). Settings: 10 µM unless noted.

`COc1ccc(C(=O)CSc2nc(-c3cc(OC)ccc3OC)cc(-c3ccc(Cl)cc3)c2C#N)cc1` was tested. Which growth did it give?
The growth was 106%.

How did the growth turn out when `COc1ccc2c(c1)C(=O)/C(=C/c1ccc(OCC(=O)Nc3nccs3)cc1)O2` was run?
Its growth is -84.2% (active).

Which growth does the source give for `COc1cc(OC)c(C(=O)/C=C/c2cc3c(cc2OCc2ccccc2)OC(C)(C)CC3)cc1CC=C(C)C` here?
Its growth is -28.5% (active).

`COc1nc2ccccc2cc1-c1nc2c(cnn2-c2ccc(Br)cc2)c(=O)[nH]1` was tested. Which growth did it give?
The growth was 8.57% (active).

How did the growth turn out when `CN(C)c1ccc(Nc2c3ccccc3nc3cc(NC(=O)CCN4CCCC4)ccc23)cc1` was run?
Its growth is -57.9% (active).

`CC(C)OC(=O)Nc1cc(F)ccc1F` was tested. Which growth did it give?
The growth was 94.7%.

For `CC(C)C(NC(=O)C1(NC(=O)OCc2ccccc2)CCCC1)C(=O)O` (stereo not given), which growth is on record?
The growth was 90.8%.

Which growth does the source give for `N#CC1=C(N)Oc2ccc3ccccc3c2C1c1ccccc1Cl` (stereo not given) here?
Its growth is 0.765% (active).

`CC(=O)OC[Si](C)(C)c1ccccc1` was tested. Which growth did it give?
Its growth is 100%.

Which growth does the source give for `O=C(Nc1cccc2ccccc12)c1cc2ccccc2cc1O` here?
Its growth is 9.13% (active).

With `O=C(c1cccc(N2CCOCC2)n1)c1c[nH]c2ccccc12` as the compound, how does the growth read?
Its growth is 98.9%.

`O=C(O)CS(=O)c1ccc(Cl)cc1` (stereo not given) was tested. Which growth did it give?
The growth was 86.2%.

How did the growth turn out when `COc1ccc(-c2ccc(=O)oc2C#Cc2cc(OC)c(OC)c(OC)c2)cc1O` was run?
Its growth is -45.7% (active).

`NS(=O)(=O)Oc1cccc(-c2nc3sccn3c2-c2ccccc2)c1` was tested. Which growth did it give?
Its growth is 0.181% (active).

How did the growth turn out when `C/C=C/CSC(C)(C)C(=O)NC` was run?
Its growth is 98.7%.

`COc1ccc(-c2cc(-c3nnc(SCC(=O)Nc4ccc(/C(C)=N\O)cc4)o3)c3ccccc3n2)cc1` was tested. Which growth did it give?
The growth was 104%.

With `CCOC(=O)c1sc(NC(=O)COc2cccc(/C=C3\Cc4ccc(Cl)cc4C3=O)c2)nc1C` as the compound, how does the growth read?
The growth was 120%.

With `CC(C)(C)n1cc(-c2ccnc(NCCCNS(=O)(=O)c3ccc(Br)cc3)c2)c(-c2cccc(O)c2)n1` as the compound, how does the growth read?
The growth was 3.72% (active).

For `N#Cc1c2cccnc2c2nnc3cc(Cl)c(Cl)cc3n12`, which growth is on record?
Its growth is 23.3%.

For `CN1CCN(CCOc2ccc(-c3cnc4c(-c5cccc(F)c5F)cnn4c3)cc2)CC1`, which growth is on record?
Its growth is -49.9% (active).

For `CC(C)n1nc(C#Cc2cccc(NC(=O)c3cccc(C(F)(F)F)c3)c2)c2c(N)ncnc21`, which growth is on record?
Its growth is -18.9% (active).

How did the growth turn out when `C/C(=C\CCc1ccoc1)CC/C=C(\C)CCCN1CCOCC1` was run?
Its growth is 35.5%.

Which growth does the source give for `CN(C)c1ccc2cc(-c3ccccc3F)c(N)nc2c1` here?
The growth was 5.36% (active).

For `COC(=O)[C@@]1(C)CC[C@]2(C)CC[C@]3(C)C4=CC=C5C(=CC(=O)C(O)=C5C)[C@]4(C)[C@@H](O)C[C@@]3(C)[C@@H]2C1`, which growth is on record?
Its growth is 49.6%.

For `CCn1c(O)c(/C=N/NC(=O)C(C)c2ccc(CC(C)C)cc2)sc1=S` (stereo not given), which growth is on record?
Its growth is -32.5% (active).

How did the growth turn out when `COc1cc([C@@H]2c3cc4c(cc3[C@H](SC(=N)N)[C@H]3COC(=O)[C@H]23)OCO4)cc(OC)c1OC` was run?
The growth was -18.8% (active).

`CCCCN(CCCC)C(=O)[C@H](CC)[C@@H]1CC[C@@H](C)[C@@H]([C@H](C)[C@@H](O)[C@@H](C)C(=O)[C@H](CC)C2O[C@]3(C=CC(=O)[C@]4(CC[C@@](C)([C@H]5CC[C@](O)(CC)[C@H](C)O5)O4)O3)[C@H](C)C[C@@H]2C)O1` (stereo not given in full) was tested. Which growth did it give?
The growth was -1.52% (active).

For `O=C(CC1(O)C(=O)Nc2c(Cl)ccc(Cl)c21)c1ccc(Cl)cc1Cl` (stereo not given), which growth is on record?
The growth was 80.8%.

`CCCCCCCOc1cccc(/C=C2/C(=O)N=C3SCCCN32)c1` was tested. Which growth did it give?
Its growth is 95.2%.

Which growth does the source give for `CCN(C(=O)N1CCN(c2cc3c(cc2F)c(=O)c(C(=O)O)cn3C2CC2)CC1)c1nc(-c2ccc(C)cc2)cs1` here?
Its growth is 7.49% (active).

How did the growth turn out when `Cc1ccc(CNc2ccc3nc(CCC(C)C)[nH]c3c2)cc1` was run?
The growth was 93.7%.

With `Nc1[nH]n2cc(-c3ccc(F)cc3)nc2c1N=Nc1ccc(S(N)(=O)=O)cc1` as the compound, how does the growth read?
The growth was 94.7%.

With `NC(=O)c1ccc(N=C(N)N=C(N)N)cc1` as the compound, how does the growth read?
The growth was 98.7%.

With `Cc1csc(Nc2nc(-c3ccc(Cl)cc3)nc(C(Cl)(Cl)Cl)n2)n1` as the compound, how does the growth read?
The growth was 69.3%.

For `CCCCCCCCO`, which growth is on record?
The growth was 93.8%.

For `CC(C)=CC(=O)OCC(=O)O[C@@H]1C[C@]2(C(C)C)O[C@@]1(C)[C@@H]1CC[C@@H](C)[C@H]1[C@@H]2OC(=O)/C=C/c1ccccc1`, which growth is on record?
Its growth is 85%.

For `O=[N+]([O-])c1ccc(Sc2cccc[n+]2[O-])c2nonc12`, which growth is on record?
Its growth is -49.1% (active).

`COc1cc(/C=C\c2cc(OC)c(OC)c(OC)c2)cc(N/C=C\C(=O)c2c[nH]c3ccccc23)c1OC` was tested. Which growth did it give?
The growth was -30% (active).

Which growth does the source give for `O=C1Nc2cc(-c3cccc([N+](=O)[O-])c3)ccc2/C1=C/c1ccc[nH]1` here?
The growth was 101%.

`CN(C)c1ccc(C(=O)c2ccc(N(C)C)c(N)c2)cc1N` was tested. Which growth did it give?
Its growth is 7.38% (active).
